According to PubChem BioAssay AID1159580 (chemical genetic matrix, 2015):
Hit rate of the full screen: of about 5,500 compounds, about 2,000 (36%) were called active. Inconclusive results (about 18%) are left out. Cut-off read from the data, not from the text of the source: active = normalized growth mostly below about 0.91 (no sharp cut-off); inconclusive = no clear call, values can overlap the other calls; inactive = mostly above about 0.92. The list shows a part of the results.

Experiment: chemical genetic growth profiling, strain panel (AID 1159580);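 note: tested at 20 µM; growth read once vehicle control cultures reached saturation at 30 °C; 1 = growth at the plate median or of vehicle wells; lower values mean less growth of the strain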
Settings: growth OD
[1] = S. cerevisiae deletion strains, locus YAL040C, strain CLN3, stronger effect = lower value
[2] = S. cerevisiae deletion strains, locus YCL061C, strain MRC1 (second series), stronger effect = lower value
[3] = S. cerevisiae deletion strains, locus YDR150W, strain NUM1, stronger effect = lower value
[4] = S. cerevisiae deletion strains, locus YDR363W, strain ESC2, stronger effect = lower value
[5] = S. cerevisiae deletion strains, locus YER002W, strain NOP16, stronger effect = lower value
[6] = S. cerevisiae deletion strains, locus YGR078C, strain PAC10, stronger effect = lower value
[7] = S. cerevisiae deletion strains, locus YGR229C, strain SMI1, stronger effect = lower value
[8] = S. cerevisiae deletion strains, locus YNL153C, strain GIM3, stronger effect = lower value
[9] = S. cerevisiae deletion strains, locus YNL175C, strain NOP13, stronger effect = lower value
[10] = S. cerevisiae deletion strains, locus YNL197C, strain WHI3, stronger effect = lower value
[11] = S. cerevisiae deletion strains, locus YNL224C, strain SQS1, stronger effect = lower value
[12] = S. cerevisiae deletion strains, locus YNL322C, strain KRE1, stronger effect = lower value
[13] = S. cerevisiae deletion strains, locus YOR083W, strain WHI5 (second series), stronger effect = lower value
[14] = S. cerevisiae deletion strains, locus YPL055C, strain LGE1, stronger effect = lower value
[15] = S. cerevisiae deletion strains, locus YJR075W, strain HOC1, stronger effect = lower value
[16] = S. cerevisiae deletion strains, locus YMR263W, strain SAP30, stronger effect = lower value
[17] = S. cerevisiae deletion strains, locus YPL241C, strain CIN2, stronger effect = lower value

Measured: normalized growth

O=C(O)Cc1ccc(O)c(O)c1
inactive: [1] 1.05 | [2] 1 | [3] 1.01 | [4] 0.993 | [5] 0.996 | [6] 1.02 | [7] 0.976 | [8] 1.02 | [9] 1.02 | [10] 1.02 | [11] 0.982 | [12] 1 | [13] 0.996 | [14] 0.982

O=C(O)Cc1c[nH]c2ccc(O)cc12
inactive: [1] 0.988 | [2] 1 | [3] 1.01 | [4] 1 | [5] 0.974 | [6] 0.979 | [7] 1.08 | [15] 1.01 | [16] 0.995 | S. cerevisiae deletion strains, locus YMR307W, strain GAS1, stronger effect = lower value 1.01 | [8] 0.961 | [9] 0.982 | [10] 0.975 | [11] 1.01 | [13] 1 | [17] 0.992

Cc1ccc(CC(=O)O)cc1
inactive: S. cerevisiae deletion strains, locus YAL013W, strain DEP1, stronger effect = lower value 0.973 | S. cerevisiae deletion strains, locus YBR229C, strain ROT2, stronger effect = lower value 0.978 | S. cerevisiae deletion strains, locus YDL101C, strain DUN1, stronger effect = lower value 0.938 | [3] 0.884 | S. cerevisiae deletion strains, locus YEL061C, strain CIN8, stronger effect = lower value 1.02 | S. cerevisiae deletion strains, locus YHR030C, strain SLT2, stronger effect = lower value 1.04 | S. cerevisiae deletion strains, locus YHR087W, strain rtc3, stronger effect = lower value 0.947 | S. cerevisiae deletion strains, locus YJR043C, strain POL32, stronger effect = lower value 0.959 | S. cerevisiae deletion strains, locus YKL190W, strain CNB1, stronger effect = lower value 1.01 | S. cerevisiae deletion strains, locus YLR039C, strain RIC1, stronger effect = lower value 1.01 | S. cerevisiae deletion strains, locus YLR058C, strain SHM2 (second series), stronger effect = lower value 0.972 | S. cerevisiae deletion strains, locus YLR085C, strain ARP6, stronger effect = lower value 1.08 | S. cerevisiae deletion strains, locus YLR262C, strain YPT6, stronger effect = lower value 0.998 | S. cerevisiae deletion strains, locus YML094W, strain GIM5, stronger effect = lower value 1.03 | S. cerevisiae deletion strains, locus YMR219W, strain ESC1, stronger effect = lower value 0.985 | [16] 0.938 | [8] 0.964 | S. cerevisiae deletion strains, locus YNL298W, strain CLA4 (second series), stronger effect = lower value 1.06 | [12] 0.981 | S. cerevisiae deletion strains, locus YNR030W, strain Alg12, stronger effect = lower value 1.03 | S. cerevisiae deletion strains, locus YOL006C, strain TOP1, stronger effect = lower value 1.06 | [14] 0.906 | [17] 1.02 | S. cerevisiae deletion strains, locus YPR135W, strain CTF4, stronger effect = lower value 1.03 | S. cerevisiae strains, strain wild type, stronger effect = lower value 1.02
active: [6] 0.926 | [15] 0.885
